Data on 61 molecules can be found in PubChem BioAssay AID720541 (National Center for Advancing Translational Sciences (NCATS), 2013).

In all, about 1,300 compounds went through this assay and about 420 (32%) were called active. Not shown: some 32% with an inconclusive outcome. The list shows a part of the results. Values without a mark were called inactive. Calls follow the shape of the dose curve; as a rule, active = well fitted inhibition curve with a large enough effect; inconclusive = small, poorly fitted or top-dose-only effect; inactive = no such curve, though single readings can be large or run the other way.
% is scaled to controls: 0 for no effect and ±100 for the full control effect; potency is read from the fitted curve at half-maximal effect.

This assay has as its target C-terminal-binding protein 1 (Homo sapiens) (UniProt Q13363). Nature of the assay: qHTS for Inhibitors of the Phosphatase Activity of Eya2: Carboxyl-terminal binding protein (CtBP) Counterscreen for Cherry-picked Compounds. Also: nearly all actives have a fitted effect of over 65% in size. Conditions: purified protein-protein binding, AlphaScreen, 3 h; series mostly up to 46.1 µM; activity change, negative = inhibition: at the top concentration. The source says: The Eya protein family is an essential co-activator of the Six1 transcription factor. Six1 is a developmental gene that is abnormally re-expressed in a large percentage of breast cancers. This over-expression plays a causal role in the initiation and metastatic development of breast cancers. The Eya family of protein is also found to contain a unique HAD phosphatase domain with protein tyrosine phosphatase activity which can potentially play a role in Six1-mediated breast tumorigenesis. Recently, Eya2 is found to dephosphorylate the histone variant H2AX and direct cells towards DNA repair instead of apoptosis in the event of DNA damage.
A 1536 well format, fluorescence based qHTS assay was developed and used to target the phosphatase activity of Eya2 (AID 488837). In addition, a CtBP counterscreen was developed using the AlphaScreen technology to evaluate compound selectivity to target […]. The data herein reports the activity of the cherry-picked compounds against the CtBP AlphaScreen. Compounds that are active or have > 100 fold selectivity vs. the Eya2 activity were excluded for further characterization. Inactivity is the desired outcome for the CtBP counterscreen.
NIH Chemical Genomics Center [NCGC]
NIH Molecular Libraries Probe Centers Network [MLPCN]
Assay Submitter (PI): Rui Zhao, University of Colorado Denver
Four microliters of reagent (25 nM GST-E1A, 25 nM CtBP-6x HIS) was dispensed in a 1536 well Greiner plates. Twenty-three nanoliter of test compounds (final concentration of 2.5 nM - 46 uM) and positive control E1A peptide inhibitor (final concentration of 0.14 nM - 4.6 uM) were added to the plates using the Kalypsys pintool equipped with a 1536 pin head. The plates was then incubated at room temperature for 2 hours followed by addition of 1 uL Alpha bead donor / acceptor mix (20 ug/mL final concentration). The assay plates were incubated for additional 1 hour at room temperature and protected from light. The AlphaScreen signal was obtained using the PerkinElmer EnVision plate reader using the 680 nm excitation and 520 - 620 nm emission filters. The data was normalized to the E1A peptide inhibitor for maximum inhibition and DMSO treated wells as negative control.
As to `COc1cc(NS(=O)(=O)c2ccc(N/C=C\C(=O)c3ccc(OC)c(OC)c3)cc2)nc(OC)n1`, the Potency was 8.49 µM (active).

Take `O=C(C[n+]1ccccc1)c1ccc(O)c(O)c1`: the “activity change, negative = inhibition” value is -8.91%.

Take `O=c1c2ccccc2c(C=Nc2cccc(S(=O)(=O)NC3=NCCCCC3)c2)c(O)n1Cc1ccccc1`: the “activity change, negative = inhibition” value was -6.05%.

In the case of `O=C(Oc1cncc(Cl)c1)c1sccc1Cl`, the “activity change, negative = inhibition” value is -9.79%.

On to `C=C(CC[C@]12OC(C(=O)O)C(O)(C(=O)O)C(C(=O)O)(O1)C(OC(=O)/C=C/[C@@H](C)C[C@@H](C)CC)C2O)[C@@H](OC(C)=O)[C@H](C)Cc1ccccc1` (stereo partly specified), for which the “activity change, negative = inhibition” value was -7.4%.

Take `O=C(CSc1nnc2c(Cl)cc(Cl)cn12)NC1CCS(=O)(=O)C1` (stereo unspecified): the “activity change, negative = inhibition” value was 4.22%.

As to `Cc1onc(-c2ccccc2Cl)c1C(=O)N(Cc1ccc(N(C)C)cc1)C(C)C`, the “activity change, negative = inhibition” value is -12.2%.

For the molecule `O=C(CSc1ccc(-c2ccccn2)nn1)N1CCCC1`, the Potency is 8.49 µM (active).

`Cc1ccccc1N=C1NC(=O)/C(=C/c2cccn2C)S1`: the “activity change, negative = inhibition” value was -28%.

For `Nc1ccccc1C(=O)NNc1c2ccccc2nc2ccccc12`, the Potency was 6.75 µM (active).

As to `CC(C)S(=O)(=O)c1cnc(-c2ccccn2)nc1N`, the Potency is 13.5 µM (active).

Consider `COC(=O)c1ccc(NC(=O)c2ccc3c(c2)C(=O)N(Cc2cccnc2)C3=O)cc1`, for which the “activity change, negative = inhibition” value was 0.063%.

Regarding `CSc1nnc2c(n1)OC(C)=Nc1ccccc1-2`, the Potency was 12 µM (active).

Regarding `CC(=O)Oc1cccc2c1C(=O)C1CC=CC(OC(C)=O)C1C2=O` (stereo unspecified), the Potency was 9.53 µM (active).

As to `COc1cc(C=NO)nc(-c2ccccn2)c1`, the Potency was 1.07 µM (active).

Turning to `C=CCn1cccc(C(=O)Nc2ccc(N(C)C)cc2)c1=O`, the “activity change, negative = inhibition” value is -23.2%.

As for `CN(C)C1=C2C=CC=CC2/C(=C2/C=Cc3ccccc32)C=C1` (stereo unspecified), the Potency is 15.1 µM (active).

Regarding `CN(C)c1ccc(N=c2sc3ccccc3n2C)cc1`, the Potency is 7.57 µM (active).

For `O=c1c2ccccc2oc2nc3n(c(=O)c12)CCCS3`, the Potency is 12 µM (active).

For `Cc1ccccc1OCCn1cc(C(=S)N2CCN(C)CC2)c2ccccc21`, the Potency is 15.1 µM (active).

Turning to `C#Cc1cccc(NC(=O)CSc2nnc(-c3ccc(C(F)(F)F)cn3)o2)c1`, the Potency is 15.1 µM (active).

For the molecule `CN(CC(=O)Nc1cccc(F)c1)C(=O)c1ccc(COc2ccccc2)cc1`, the “activity change, negative = inhibition” value is 11.9%.

Consider `CC1=C/C(=C\c2ccc(N(C)C)cc2)c2ccccc21`, for which the Potency was 7.57 µM (active).

With `Clc1cccc(-c2ccc(CNCc3ccccn3)o2)c1`, the Potency was 16.9 µM (active).

On to `CCCCc1cc(=O)oc2cc(OCC(=O)N3CCC(C(=O)O)(c4ccccc4)CC3)ccc12`, for which the “activity change, negative = inhibition” value was -36.1%.

For `O=S(c1cc(Cl)cc(Cl)c1O)c1cc(Cl)cc(Cl)c1O`, the Potency was 3.38 µM (active).

With `CN(C)c1ccc2c(c1)C(=NO)c1ccccc1-2`, the Potency is 16.9 µM (active).

With `O=C(CCS(=O)(=O)c1ccc(F)cc1)Nc1nc(-c2ccccn2)cs1`, the Potency was 8.49 µM (active).

With `CCOC(=O)c1[nH]c2ccc(C(=O)OC)cc2c1C(=O)OCC`, the Potency is 10.7 µM (active).

As to `COc1cc2c(cc1OC)-c1cc(Nc3ccc(C)cc3)nc(=O)n1CC2`, the Potency was 4.26 µM (active).

Consider `CN1/C(=C\C=C2/SC(=S)NC2=O)C(C)(C)c2ccccc21`, for which the Potency is 12 µM (active).

Regarding `OCCN(Cc1cccnc1)Cc1ccccn1`, the Potency is 5.36 µM (active).

As for `CC(=O)c1ccc(OC(=O)/C=C/c2ccccc2)cc1`, the Potency is 0.536 µM (active).

`O=C(CCCl)Nc1cccc2cccnc12`: the Potency was 8.49 µM (active).

For the molecule `CCCc1cc(=O)[nH]c(SCC(=O)Nc2ccc(C)cc2)n1`, the “activity change, negative = inhibition” value was 2.2%.

On to `CC(C)CCNC(=O)c1onc(CSc2ccncc2)c1C(=O)NCCC(C)C`, for which the “activity change, negative = inhibition” value was 10.2%.

As for `Cc1nc(NC(=O)CSc2nnc(-c3ccccc3)c(-c3ccccc3)n2)c(Cl)cc1Cl`, the “activity change, negative = inhibition” value is -28%.

Turning to `CN(C)c1ccc(N=Nc2ccnc3ccccc23)cc1`, the Potency was 2.13 µM (active).

In the case of `Cc1cccc(C#Cc2ccccc2)n1`, the “activity change, negative = inhibition” value is 29%.

Turning to `Cc1cc(NC(=O)c2ccccc2F)ncc1NC(=O)c1cccs1`, the Potency was 12 µM (active).

Consider `C=C(C)COc1ccc(-c2nc(N)nc(C)c2-c2ccc(OC)cc2)c(O)c1`, for which the Potency was 6.01 µM (active).

In the case of `O=C(COc1ccccc1/C=C1/NC(=O)NC1=O)Nc1ccccc1`, the “activity change, negative = inhibition” value is -22%.

For the molecule `CCOc1ccc(Nc2cc3n(c(=O)n2)CCc2cc(OC)c(OC)cc2-3)cc1`, the Potency is 5.36 µM (active).

On to `CCCC(=O)NC(c1ccc(OC)c(OC)c1)c1cc(Cl)c2cccnc2c1O` (stereo unspecified), for which the Potency was 1.69 µM (active).

`CC(=O)N1CCCc2cc(S(=O)(=O)N3CCCC(C(=O)N4CCN(c5cc(C)ccc5C)CC4)C3)ccc21` (stereo unspecified): the “activity change, negative = inhibition” value was -19.2%.

With `CCSc1nc2ccccc2n1C(=O)c1ccc(S(=O)(=O)N2CCCCC2)cc1`, the “activity change, negative = inhibition” value was -13.4%.

`CN(C)c1ccc(-c2ccnc3c2CC(C)(C(=O)NCCC(F)(F)F)O3)cc1` (stereo unspecified): the “activity change, negative = inhibition” value is -19.4%.

`Nc1ccc(O)cc1`: the Potency was 12 µM (active).

`CCC(C)N(C(=O)CSc1nc(-c2cccs2)nc2ccccc12)C1CCS(=O)(=O)C1` (stereo unspecified): the “activity change, negative = inhibition” value was -28.4%.

For the molecule `CCn1c2ccccc2c2cc(NC(=O)COC(=O)c3ccc(NC(=O)CC#N)cc3)ccc21`, the “activity change, negative = inhibition” value was -2.9%.

In the case of `COc1cc([C@H]2Oc3cc([C@H]4Oc5cc(O)cc(O)c5C(=O)[C@@H]4O)ccc3O[C@@H]2CO)ccc1O`, the “activity change, negative = inhibition” value was -14.6%.

As to `COc1ccc(N2CCN(C(c3cccs3)C(C)NC(=O)c3ccc4c(c3)OCO4)CC2)cc1` (stereo unspecified), the “activity change, negative = inhibition” value is 56%.

Turning to `COc1ccc(C(=O)C2CCCN(C(=O)c3cccc(N(C)C)c3)C2)cc1OC` (stereo unspecified), the “activity change, negative = inhibition” value is -16.2%.

With `CCCC[C@@]1(C2CCCC2)Cc2cc(OCC(=O)O)c(Cl)c(Cl)c2C1=O`, the “activity change, negative = inhibition” value was -17.1%.

With `COc1ccc(C(=O)Nc2cc(OC)c(NC(=O)Nc3ccccc3)cc2OC)cc1`, the “activity change, negative = inhibition” value is -9.63%.

On to `NC(=O)c1ccc(NC(=O)COC(=O)/C=C/c2ccc(Br)o2)cc1`, for which the “activity change, negative = inhibition” value was 3.02%.

Turning to `CCOC(=O)c1ccc(NC(=S)N2CCN(CCN=CC3=C(O)CC(c4ccccc4)CC3=O)CC2)cc1` (stereo unspecified), the “activity change, negative = inhibition” value is 45.5%.

In the case of `O=C1C(NS(=O)(=O)c2ccc(Br)cc2)=C(N2CCCCC2)C(=O)c2ccccc21`, the Potency is 13.5 µM (active).

For the molecule `COc1ccc(/C=C/C(=O)Nc2cccc(S(=O)(=O)N3CCOCC3)c2)cc1OC`, the Potency was 15.1 µM (active).

`Cc1cc(NS(=O)(=O)c2ccc(NC(=O)c3cnc(Cl)c(Cl)c3)cc2)nc(C)n1`: the Potency was 1.69 µM (active).

Consider `CCOC(=O)N1CCN(S(=O)(=O)c2ccc(C(=O)NNc3nc4c(C)cc(C)cc4s3)cc2)CC1`, for which the “activity change, negative = inhibition” value is -22.9%.
